Compound activity as filed in PubChem BioAssay.
HEK293 tox – cytotoxicity counter-screen for GLP-1 receptor inverse agonists; HEK293 cAMP-luciferase reporter cells, luminescence, 24 h; Potency, µM (titrated, usually from 38.3 µM), for inactives: at the highest dose activity change, negative = inhibition, hits mostly inhibitors; hit rate 0.13% among 410,000; AID 624418;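 also: loss of luciferase light is scored as toxicity; potency is read from the fitted curve at half-maximal effect; % is scaled to controls: 0 for no effect and ±100 for the full control effect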
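Compound-treated cells are incubated 24 hr at 37 deg C under 5% CO2 after a 12 hour attachment period, then luciferase detection reagent is added and luminescence is measured following 12 min at room temperature; lowered signal indicates toxicity.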
GLP1R ag – activates the human GLP-1 receptor. hit rate 0.007% among 380,000. Potency, µM (doses to about 45.6 µM), for the others: at the highest dose activation, most hits filed as activators. P43220. HEK293 GLP-1R CRE-luciferase, luminescence, 4-6 h; cells express a hypersensitive GLP-1R form; also: potency is read from the fitted curve at half-maximal effect; % of control where 0% means no effect
Target sequence (P43220 whole entry, looked up): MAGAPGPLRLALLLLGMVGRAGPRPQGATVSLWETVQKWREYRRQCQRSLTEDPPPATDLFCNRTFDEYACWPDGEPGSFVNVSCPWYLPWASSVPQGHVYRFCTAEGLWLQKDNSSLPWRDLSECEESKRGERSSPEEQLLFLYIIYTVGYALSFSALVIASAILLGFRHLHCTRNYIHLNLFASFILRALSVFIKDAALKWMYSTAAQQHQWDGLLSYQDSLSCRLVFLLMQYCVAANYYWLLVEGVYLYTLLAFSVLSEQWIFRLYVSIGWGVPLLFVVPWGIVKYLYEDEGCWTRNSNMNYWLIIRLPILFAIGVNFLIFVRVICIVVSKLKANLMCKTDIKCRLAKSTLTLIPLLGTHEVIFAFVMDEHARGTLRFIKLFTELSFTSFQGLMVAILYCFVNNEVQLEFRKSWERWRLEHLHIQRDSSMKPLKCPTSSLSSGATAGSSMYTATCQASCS
Mm-Cpn inhibitor – blocks the Methanococcus maripaludis chaperonin Mm-Cpn | Potency, µM (doses to about 76.9 µM), for inactives: top-dose activity, negative = inhibition, usual class: inhibitors | purified Mm-Cpn ATPase, ADP Transcreener TR-FRET | hit rate 0.031% among 330,000; also: potency is read from the fitted curve at half-maximal effect; % is scaled to controls: 0 for no effect and ±100 for the full control effect; nearly all actives have a fitted effect of over 80% in size
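ATP (10 uM final) was added to archaeal chaperonin (25 nM final) after 10 min exposure to test compound at 37°C; after 30 min further incubation, ADP was detected by competitive TR-FRET.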
GLP1R inv ag – GLP-1 receptor (human) inverse agonism | HEK293 GLP-1R CRE-luciferase, luminescence, 24 h; GLP-1R form is constitutively active | Potency, µM (highest dose often 38.3 µM), without a hit: at the highest dose activity change, negative = inhibition, hits mostly inhibitors | hit rate 1.6% among 410,000 | AID 624417; also: potency is read from the fitted curve at half-maximal effect; % is scaled to controls: 0 for no effect and ±100 for the full control effect; nearly all actives have a fitted effect of over 55% in size
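Seeding at 200 cells/uL, 12 h culture, 24 hr compound treatment, then luciferase reagent and a luminescence read; cells are HEK293 stably expressing a constitutively active GLP-1R plus cAMP-responsive luciferase.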
CCT modulator – cytosolic chaperonin activity modulation. purified chaperonin ATPase assay, HTRF ADP detection, 30 min. activity change, % (test concentration not listed), hits read low. hit rate 0.3% among 360,000. AID 651819; in the data active = activity change below about -30%; also: % is scaled to controls: 0 for no effect and ±100 for the full control effect
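First, chaperonin was dispensed at 40 nM or 20 nM final depending on batch activity. Next, compounds were pinned at 76 uM and ATP added at 10 uM. After 30 min at 37 °C, ADP detection reagents ran 30 min at ambient temperature.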
uPA generation – inhibitors of cell surface uPA generation | cell surface uPA generation assay, qHTS | Potency, µM (highest dose often 38.3 µM), for the others: top-dose activity change, negative = inhibition, hits mostly inhibitors | hit rate 0.31% among 330,000; active = well fitted inhibition curve with a large enough effect; inconclusive = small, poorly fitted or top-dose-only effect; inactive = no such curve, though single readings can be large or run the other way; tested in mouse RAW 264.7 cells; also: potency is read from the fitted curve at half-maximal effect; % is scaled to controls: 0 for no effect and ±100 for the full control effect; nearly all actives have a fitted effect of over 55% in size
Numbers without * were called inactive. In the library only some 2.2% were active in any assay of this set; here they are far more common. Unless noted, calls follow the shape of the dose curve; as a rule, active = well fitted curve in the direction sought with a large enough effect; inconclusive = small, poorly fitted or top-dose-only effect, or another doubt; inactive = no such curve, though single readings can be large; an effect the other way counts as inactive or inconclusive.

What do the screens show for `CCc1ccc(NC(=O)CSc2nc3c([nH]c4ccccc43)c(=O)n2C)cc1`?
HEK293 tox: -19.3%; GLP1R inv ag: 13.1%

How did Cc1ccc(NC(=O)c2oc3ccc(S(=O)(=O)N4CCC5(CC4)OCCO5)cc3c2C)c(C)c1 do in these assays?
HEK293 tox: -3.3%; GLP1R inv ag: inconclusive

How did Cc1csc2nc(CCNS(=O)(=O)c3ccc(F)cc3)cn12 do in these assays?
HEK293 tox: -2.1%; GLP1R inv ag: 11.9%

What do the screens show for `Cc1cc(C(F)(F)F)nn1CC(=O)Nc1cccnc1`?
HEK293 tox: -1.1%; GLP1R ag: 10.0%; Mm-Cpn inhibitor: 0.7%; GLP1R inv ag: 0.0%; CCT modulator: -41.0*; uPA generation: 12.3%

How did COc1ccc(C2C(=O)N(C3CCCCCC3)CC(=O)N2CCC2=CCCCC2)cc1 (stereo not drawn) do in these assays?
HEK293 tox: 2.2%; GLP1R inv ag: -1.3%

What do the screens show for `CC(=O)NC(c1ccco1)c1cc(Cl)c2ccc(N3CCCCC3)nc2c1O` (stereo not drawn)?
Mm-Cpn inhibitor: -0.1%

Results for COc1cccc(/C=C2\SC(=S)N(CCCC(=O)N(CCO)c3ccccc3)C2=O)c1 ?
HEK293 tox: -13.8%; GLP1R ag: 2.7%; Mm-Cpn inhibitor: -7.6%; GLP1R inv ag: 4.47µM*; CCT modulator: 0.5; uPA generation: inconclusive

How did COc1ccc(NS(=O)(=O)c2cc3[nH]c(=O)c(=O)[nH]c3cc2C)cc1Cl do in these assays?
HEK293 tox: 14.0%; GLP1R inv ag: 9.8%

What do the screens show for `COc1ccccc1N1CCN(C(CNC(=O)C(=O)NCCc2ccccc2)c2cccnc2)CC1` (stereo not drawn)?
HEK293 tox: -0.8%; GLP1R inv ag: -22.4%

What do the screens show for `COc1ccccc1C(C[N+](=O)[O-])c1c[nH]c2ccccc12` (stereo not drawn)?
HEK293 tox: -22.6%; GLP1R ag: 5.4%; Mm-Cpn inhibitor: -0.2%; GLP1R inv ag: 10µM*; CCT modulator: -1.5; uPA generation: -3.9%

Results for CCC1CN(C(=O)Nc2cccc3c2CCCC3)c2cc(Cl)ccc2O1 (stereo not drawn) ?
HEK293 tox: -16.1%; GLP1R inv ag: 10µM*

Results for CCn1cc2nc(SCC(=O)Nc3cc(OC)ccc3OC)n(Cc3ccc(Cl)cc3)c(=O)c2n1 ?
HEK293 tox: -2.2%; GLP1R ag: 4.2%; GLP1R inv ag: -26.1%

What do the screens show for `Cc1ccc2nc(CN3CCN(C(=O)Nc4ccc(C)c(F)c4)CC3)oc2c1`?
HEK293 tox: -10.6%; GLP1R inv ag: inconclusive

What do the screens show for `CC(=O)N1c2c(cc(Br)cc2S(=O)(=O)Nc2c(C)n(C)n(-c3ccccc3)c2=O)CC1C` (stereo not drawn)?
HEK293 tox: 5.4%; GLP1R ag: 0.8%; Mm-Cpn inhibitor: 0.9%; GLP1R inv ag: -5.7%; CCT modulator: -41.3*; uPA generation: 3.9%

What do the screens show for `COc1ccccc1CCNC(=O)C(=O)NCC(c1ccc2c(c1)OCO2)N1CCOCC1` (stereo not drawn)?
HEK293 tox: 8.3%; GLP1R inv ag: 9.5%

How did Cc1ccc(C)c(OCC(O)CN2CCc3ccccc3C2)c1C (stereo not drawn) do in these assays?
HEK293 tox: -0.7%; GLP1R ag: 19.1%; Mm-Cpn inhibitor: -0.1%; GLP1R inv ag: 8.91µM*; CCT modulator: -0.6; uPA generation: 1.9%
